# Assay results from PubChem BioAssay AID1850 (Southern Research Specialized Biocontainment Screening …, 2009).
# Values joined by “and” are separate entries in the source; they are usually repeats but may differ in a detail not shown here. Identical values can stand only once. The campaign covered roughly 310,000 compounds. About 1,000 (0.32%) were called active. Only a sample is shown. Results with a measured potency or affinity are listed apart. Values without a mark were called inactive. How the calls were made is not given here.
# Assay: Inhibition of PhoP regulon, Salmonella typhi GFP reporter cells, confirmation, 4 h (AID 1850);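 further: 0% = induced wells with vehicle and 100% = uninduced wells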
# Conditions: Salmonella Typhi PhoP-promoter GFP reporter, fluorescence, at 50 µM, active compounds read high
row,SMILES,inhibition
1,O=C(c1cccc(Cl)c1)N1CCCc2ccccc21,4.51%
2,Cc1ccc(S(=O)(=O)N2CCN(c3cnn(C)c(=O)c3Cl)CC2)cc1,-6.96%
3,CCCCn1c(N)c(N(CCC(C)C)C(=O)CCN2C(=O)C3CC=CCC3C2=O)c(=O)[nH]c1=O (centres undefined),0.9%
4,CCOC(=O)c1c(NC(=O)Cn2nc(C(=O)O)c3ccccc3c2=O)sc2c1CCC(C)C2 (centres undefined),17.9%
5,COc1cccc(C2(O)CC(C(F)(F)F)=NN2C(=O)c2ccccn2)c1 (centres undefined),7.91%
6,C[n+]1c2n(c3ccccc31)N=C(c1ccccc1)CS2,0.32% and 11.8%
7,C[n+]1c2n(c3ccccc31)N=C(c1ccc(Cl)cc1)CS2,12.3%
8,O=C(CSC1=NS(=O)(=O)c2ccccc2N1)NCc1ccc(F)cc1,-4.98%
9,O=C(CNC(=O)c1ccccc1)N/N=C/c1cccs1,-1.08%
10,O=C(CNC(=O)c1ccccc1Cl)N/N=C/c1ccc([N+](=O)[O-])s1,-11.8%
11,O=C(CNC(=O)c1cccc(F)c1)N/N=C/c1cccc([N+](=O)[O-])c1,-5.75%
12,O=C(Cc1ccccc1)NCC(=O)N/N=C/c1ccc([N+](=O)[O-])s1,11.8%
13,O=C(Cc1ccccc1)N/N=C/c1ccc([N+](=O)[O-])s1,-7.77%
14,O=C(Cc1cccs1)N/N=C/c1ccccc1,10.9%
15,Cn1cccc1Cc1nnc(SCC(=O)Nc2ccc3c(c2)OCO3)n1-c1ccc(F)cc1,-1.53%
16,NC(=O)CN1C(=O)NC2(CCOc3ccccc32)C1=O (centres undefined),1.52%
17,CC(=O)Nc1ccc(NC(=O)c2cccc(-c3cc4ccccc4oc3=O)c2)cc1,12.9%
18,CCn1cc(C(=O)NCCCOC(C)C)c2cc(OC)c(OC)cc2c1=O,2.36%
19,CN(C)c1ccc(P(=O)(COc2ccc([N+](=O)[O-])cc2)c2ccc(N(C)C)cc2)cc1,2.27%
20,O=C(CSc1ccc(-c2cccnc2)nn1)N1CCCCCC1,1.55%
21,O=C(CCCn1cc([N+](=O)[O-])cn1)NCc1ccccc1,8.46%
22,Cc1c(C(=S)NC(=O)C2CC2)c(=O)n(-c2ccccc2)n1C,-1.42%
23,CCc1ccc2c(CN(CC)Cc3nc4ccccc4c(=O)[nH]3)cc(=O)oc2c1,1.52%

row,SMILES,inhibition
1,Nc1nc2ccccc2n1CCOc1ccc(Cl)cc1,14.7%
2,CCn1c(N)nc2ccccc21,4.17%
3,Cc1ccc(Cn2c(N)nc3ccccc32)cc1,9.42%
4,Nc1nc2ccccc2n1CCOc1ccc(F)cc1,-3.28%
5,Cc1ccc(NS(=O)(=O)c2ccc(C(=O)N3CC(C)CC(C)C3)cc2)cc1 (centres undefined),-0.14%
6,Cc1cc(=O)oc2cc(OCc3ccc(S(=O)(=O)N4CCOCC4)cc3)ccc12,-0.96%
7,CC(C)c1ccc(/C=C2\SC(=O)N(CC(=O)NC3CCS(=O)(=O)C3)C2=O)cc1 (centres undefined),-0.28%
8,CC(C(=O)NC1C=CS(=O)(=O)C1)N1C(=O)/C(=C\c2ccccc2)SC1=S (centres undefined),-9.78%
9,COc1ccc(/C=C2\SC(=S)N(C(C)C(=O)NC3C=CS(=O)(=O)C3)C2=O)cc1 (centres undefined),0.74%
10,COc1cccc(/C=C2\SC(=S)N(C(C)C(=O)NC3C=CS(=O)(=O)C3)C2=O)c1 (centres undefined),-39%
11,CC(C(=O)N(C)C1CCS(=O)(=O)C1)N1C(=O)/C(=C/c2ccc(F)cc2)SC1=S (centres undefined),-40%
12,O=C(CN1C(=O)/C(=C/c2cccc(Cl)c2)SC1=S)NC1C=CS(=O)(=O)C1 (centres undefined),-2.52%
13,COc1cc2c(cc1OC)C(C)N(C(=O)c1c(C)noc1C)CC2 (centres undefined),-18.4%
14,CC(=O)CCC(=O)OCC(=O)Nc1ccc(SC(F)F)cc1,-3.54%
15,O=C1CCC(=O)N1c1ccc(NC2CCN(Cc3ccccc3)CC2)c([N+](=O)[O-])c1,-3.82%
16,CC1(C)C2CC[C@]3(C)C(CC=C4[C@@H]5C[C@@](C)(CO)[C@@H](O)C[C@]5(C(=O)O)CC[C@]43C)[C@@]2(C)CC[C@@H]1O (some centres undefined),-13.5%
17,CC(C)(C)NCc1cccn1-c1sc2c(c1C#N)CCCC2,-5.99%
18,C=CC[n+]1c(/C=C2\C=Cc3cc(C)ccc3N2CC)ccc2ccccc21,-11.1%
19,CCN1/C(=C/c2ccc3ccccc3[n+]2CCCS(=O)(=O)[O-])C=Cc2cc(C)ccc21,14.2%
20,CCOC(=O)C(=CNc1ccc(C(O)(C(=O)OCC)C(F)(F)F)cc1C)C(=O)OCC (centres undefined),-10.1%
21,CCOC(=O)c1[nH]c2ccc(OC)cc2c1NC(=O)CN1CCSCC1,6.71%
22,Cc1cccc(N2CCN(C(=O)c3csc4ccccc34)CC2C)c1 (centres undefined),-6.46%
23,Cc1ccc(NC(=O)CCC(=O)N/N=C/c2ccc([N+](=O)[O-])o2)cc1C,-0.54%

row,SMILES,inhibition
1,Cc1nonc1C(=O)N/N=C/c1cccc(O)c1,-9.29%
2,Cc1cc(C(=O)N/N=C/c2ccc([N+](=O)[O-])o2)c(C)o1,-1.11%
3,Nc1nonc1C(=O)N/N=C/c1ccc([N+](=O)[O-])o1,-4.72%
4,CCCCCC(=O)N/N=C/c1ccc([N+](=O)[O-])o1,17.1%
5,Cc1nonc1C(=O)N/N=C/c1ccc(O)c(O)c1,-18.7%
6,O=C(CSc1ccc(Cl)cc1)N/N=C/c1ccc([N+](=O)[O-])o1,-1.14%
7,CCCOc1ccc(CCC(=O)N/N=C/c2ccc([N+](=O)[O-])o2)cc1,3.44%
8,COc1ccccc1C(=O)N1CCc2ccccc21,-2.54%
9,COCCN(C(=S)Nc1cc(C)cc(C)c1)C(C)c1cccnc1 (centres undefined),-6.47%
10,O=C1c2ccccc2C(=O)N1OCc1ccccc1,-23.3%
11,COc1ccc(N(C)C(=O)CCC(=O)Nc2ccc3nc(N4CCOCC4)cc(C)c3c2)c(OC)c1,-10.9%
12,CC(C)c1ccccc1OCC(=O)Nc1ccc2[nH]ncc2c1,-2.28%
13,O=C1CC(c2ccccc2Cl)CC(O)=C1C=Nc1ccccc1 (centres undefined),-11%
14,Cc1cc(C)cc(OCC(=O)N/N=C/c2ccc([N+](=O)[O-])o2)c1,-6.8%
15,O=C(CCN1CCN(c2ccccc2)CC1)N/N=C/c1ccccc1O,-12.1%
16,O=C(COc1ccccc1)N/N=C/c1ccc([N+](=O)[O-])o1,3.11%
17,O=C(Cc1ccccc1)N/N=C/c1ccc(-c2ccc([N+](=O)[O-])cc2)o1,-11.9%
18,CC(=O)Nc1ccc(/C=N/NC(=O)CCN2CCN(c3ccccc3)CC2)cc1,3.88%
19,Cc1nc2ccccn2c1C(=O)N/N=C/c1ccc([N+](=O)[O-])cc1,2.94%
20,O=C(CNc1cccc([N+](=O)[O-])c1)N/N=C/c1ccc([N+](=O)[O-])o1,17.3%
21,Cc1nc2ccccn2c1C(=O)N/N=C/c1ccccc1[N+](=O)[O-],5.76%
22,COc1cc(Nc2nc3ccccc3nc2NS(=O)(=O)c2ccc([N+](=O)[O-])cc2)cc(OC)c1OC,6.03%
23,CN(Cc1ccccc1)CC(O)COc1ccc(CNCCc2cccnc2)cc1 (centres undefined),9.53%

row,SMILES,inhibition
1,Cc1ncc(CCl)c2c1OC(C)(C)OC2,5.02%
2,COc1ccc(NC(=O)NCc2cccnc2)c(OC)c1,-7.58%
3,O=C(Cc1ccccc1)Nc1nccs1,-0.57%
4,Cc1cc(OC(C)C(=O)N2C[C@H]3C[C@@H](C2)c2cccc(=O)n2C3)c2c(C)c(C)c(=O)oc2c1 (some centres undefined),-6.28%
5,CC(C)Cc1nnc(NC(=O)CCC(=O)N2CCN(c3ccccn3)CC2)s1,-13%
6,O=[N+]([O-])c1cccnc1NCCc1c[nH]c2ccccc12,-3.53%
7,Cc1cc(NC(=O)CSCC(=O)N2CCN(c3cccc(C(F)(F)F)c3)CC2)no1,6.28%
8,CCOC(=O)N/N=C(\C)c1ccc(C)o1,-8.47%
9,NC(=O)N/N=C/c1ccc([N+](=O)[O-])o1,1.06%
10,CCCC(=O)Nc1ccc(C(=O)N/N=C/c2ccc([N+](=O)[O-])o2)cc1,14.4%
11,C/C(=N/NC(=O)C(O)(c1ccccc1)c1ccccc1)c1ccc([N+](=O)[O-])o1,-14%
12,O=C(N/N=C/C=C/c1ccccc1[N+](=O)[O-])c1cccs1,-2.89%
13,O=C(N/N=C/c1ccc([N+](=O)[O-])o1)c1ccc2c(c1)OCO2,3.54%
14,O=C(N/N=C/C=C/c1ccc([N+](=O)[O-])cc1)c1cccs1,6.74%
15,O=C(CN1CCCCCCC1)N/N=C/c1ccc([N+](=O)[O-])o1,8.07%
16,COc1ccc(C2C(C(C)=O)=C(O)C(=O)N2Cc2ccccc2)c(OC)c1 (centres undefined),-1.09%
17,Cc1ccc([C@@H]2[C@@H]3C(=O)N(C)C(=O)[C@@H]3[C@]3(Cc4ccccc4)C(=O)N(Cc4ccccn4)CC(=O)N23)o1,5.99%
18,COc1ccccc1N1CCN(C2CCCN(C(=O)c3cc(C4CC4)on3)C2)CC1 (centres undefined),-1.91%
19,O=C(C[n+]1cc(-c2ccccc2)n2c1CCCCC2)c1ccc(Br)cc1,-5.28%
20,CCOC(=O)N1CCN(C(=O)c2cn(CC)c3ccc(S(=O)(=O)N4CC(C)CC(C)C4)cc3c2=O)CC1 (centres undefined),-8.02%
